Screening data: PubChem, National Center for Advancing Translational Sciences (NCATS)
TRPML1 ag = human mucolipin-1 channel agonism | 410,000 compounds, 0.12% hits | activation, % (test concentration not listed) | TRPML1-expressing cells, Ca2+ dye fluorescence, FDSS | Q9GZU1; in the data active = activation above about 50%; inconclusive = mostly about 30% to 49%; note: 0% is about no effect
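Cells: TRPML1-DL, 1X Tet inducer, ~16 h at 37 degrees C/5% CO2. Dye: ABD Ca8 no-wash + quencher, 45-90 min RT. Read: 10 s baseline, compound add, 110 s agonist phase; 54-4 EC80 (4uM final), 110 s antagonist phase.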
TRPV1 agonist = activates the human vanilloid receptor TRPV1; 320,000 compounds, 0.19% hits; TRPV1-expressing cells, Fluo-8 calcium influx, agonist mode; AID 540275; Q8NER1; activation, % at 8.33 µM; in the data active = activation above about 80%; inconclusive = between about 30% and that limit; note: 0% is about no effect
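TRPV1-expressing cells were cultured overnight at 35.5C and loaded with Fluo-8 calcium dye for 40 to 90 min at room temperature. After a 10 s baseline, compound was added and calcium influx was read kinetically for 3 min (ex 480/em 520 nm).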
TRPML1 inh = human mucolipin-1 channel inhibition; activity change, negative = inhibition, % (concentration not given with the values); AID 624415; 390,000 compounds, 0.02% hits; TRPML1-inducible cells, Ca2+ dye fluorescence, FDSS; stronger effect = lower value; inhibition of EC80 agonist-evoked calcium signal; Q9GZU1; in the data active = activity change below about -50%; inconclusive = between about -30% and that limit;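 note: stimulus is agonist 54-4 at its EC80 concentration; % is set by controls: 0 for no effect and ±100 for the full control effect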
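Tet-induced TRPML1-DL cells loaded with Ca8 no-wash calcium dye were read kinetically on FDSS. Compound addition was followed by EC80 agonist 54-4 (4 uM final); inhibition was read over 110 s.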
TRPV1 potentiator = enhances activation of the human vanilloid receptor TRPV1 | TRPV1-expressing cells, Fluo-8 calcium influx, capsaicin EC20 potentiation | 320,000 compounds, 0.02% hits | potentiation, % at 8.33 µM | Q8NER1; in the data active = potentiation above about 80%; inconclusive = between about 30% and that limit; note: 0% is about no effect
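TRPV1-expressing cells were cultured overnight at 35.5C and loaded with Fluo-8 calcium dye for 40 to 90 min at room temperature. After a 10 s baseline, compound was added and calcium influx was read kinetically for 3 min (ex 480/em 520 nm).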
RGS4 inhibitor = inhibitors of human regulator of G protein signaling 4. P49798. Transcreener GDP fluorescence polarization, RGS4-accelerated GTP hydrolysis. Potency, µM (series often up to 114 µM), for inactives: at the top dose activity change, negative = inhibition, hits mostly inhibitors. 390,000 compounds, 0.039% hits; note: potency is the fitted concentration of half-maximal effect; % is set by controls: 0 for no effect and ±100 for the full control effect; nearly all actives have a fitted effect of over 75% in size
Target sequence (P49798 whole entry, looked up): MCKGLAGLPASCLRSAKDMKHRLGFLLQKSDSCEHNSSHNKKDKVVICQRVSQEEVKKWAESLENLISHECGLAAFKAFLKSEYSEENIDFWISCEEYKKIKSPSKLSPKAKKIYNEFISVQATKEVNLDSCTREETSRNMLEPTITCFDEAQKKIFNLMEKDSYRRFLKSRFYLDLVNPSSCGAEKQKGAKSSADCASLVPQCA
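MLSMR compounds (23 nl, pin-transferred) preincubated 10 min at room temperature with a 500nM (2x) first reagent, then RGS4 at 900nM (2x) plus Transcreener GDP mix added; fluorescence polarization (620/688 nm) read before and after 90 min at 30 °C.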
A-T KAP1 phos = potential ataxia-telangiectasia treatments restoring KAP-1 phosphorylation. F2112 A-T fibroblasts, KAP-1 phosphorylation AlphaLISA; neocarzinostatin DNA damage 30 min before lysis. 320,000 compounds, 0.19% hits. Potency, µM (highest dose often 57.5 µM), for the others: top-dose activation, most hits filed as activators; note: potency is the fitted concentration of half-maximal effect; % of control where 0% means no effect; nearly all actives have a fitted effect of over 45% in size
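ATM-like activity read as KAP-1 phosphorylation via AlphaLISA donor/acceptor antibody pairs after lysis and 6 hr at 25C. Cells were ATM-null patient fibroblasts (F2112, hTERT), dosed 60 min, then exposed to the DSB inducer NCS for 30 min.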
* marks the source's active call; other numbers are inactive results; [ ] = another dose, or the depositor's remark. The list is not random: actives were taken first. Their share in the collection is about 0.5%. Unless noted, calls come from the whole dose curve; as a rule, active = well fitted curve in the direction sought with a large enough effect; inconclusive = small, poorly fitted or top-dose-only effect, or another doubt; inactive = no such curve, though single readings can be large; an effect the other way counts as inactive or inconclusive.

For C=CCn1c(=N)n(CC(=O)c2ccc(Cl)cc2)c2ccccc21 the results were TRPML1 ag 1, TRPV1 agonist 3, TRPML1 inh -8, TRPV1 potentiator -2, RGS4 inhibitor 7% and A-T KAP1 phos 16µM*.
Screening CN(C)CC(C(=O)c1ccccc1)c1ccccc1 (stereo unspecified) returned TRPML1 ag 0, TRPV1 agonist 5, TRPML1 inh -9, TRPV1 potentiator -1, RGS4 inhibitor inconclusive and A-T KAP1 phos 32µM*.
Cc1cc(C)c(C(=O)N2CCCC(Nc3ccc(C)c(C)c3)C2)o1 (stereo unspecified) was read as TRPML1 ag -1, TRPV1 agonist 97*, TRPML1 inh -8, TRPV1 potentiator 5, RGS4 inhibitor -23% and A-T KAP1 phos -3%.
Screening CS(=O)(=O)N1CCc2cc(C(=O)Nc3ccc(Cl)cc3)ccc21 returned TRPML1 ag 0, TRPV1 agonist 84*, TRPML1 inh -17, TRPV1 potentiator -9, RGS4 inhibitor 2%[56.9 µM] and A-T KAP1 phos -10%.
Screening CC(C)c1ccc(NC(=O)c2cccc(Br)c2)cc1 returned TRPML1 ag -1, TRPV1 agonist 93*, TRPML1 inh -14, TRPV1 potentiator 6, RGS4 inhibitor -4% and A-T KAP1 phos 1%.
`CCCOc1cc(N(CC)CC)ccc1/C=C(/C#N)c1nc2ccc(C)cc2[nH]1` gave TRPML1 ag inconclusive, TRPV1 agonist inconclusive, TRPML1 inh 32, TRPV1 potentiator -10, RGS4 inhibitor 3% and A-T KAP1 phos 0%.
For CCCCCCCCCCCCCCCCCCc1ccc(C(=O)/C=C\C(=O)O)cc1 the results were RGS4 inhibitor inactive.
For CC1(C)CCC(=O)c2ccccc21 the results were TRPML1 ag 0, TRPML1 inh -2 and RGS4 inhibitor 20%.
`Cc1ccc(C(=O)N2CCn3c4c(c5cc(C)ccc53)CCCC42)cc1` (stereo unspecified) gave TRPML1 ag 2, TRPML1 inh 3 and RGS4 inhibitor -12%.
For CN(C)c1ccc(/C=C2/C[N+](C)(C)C/C(=C/c3ccc(N(C)C)cc3)C2=O)cc1 the results were TRPML1 ag 2, TRPML1 inh -6 and RGS4 inhibitor inconclusive.
`N=c1n(CCN2CCCCC2)c2ccccc2n1CC(=O)c1ccc(Cl)c(Cl)c1` gave TRPML1 ag 0, TRPV1 agonist 3, TRPML1 inh -2, TRPV1 potentiator 10, RGS4 inhibitor -13% and A-T KAP1 phos 35µM*.
Cc1ccc2c(c1)C(c1ccccc1)N(C(=O)CC(C)C)CC(=O)N2 (stereo unspecified) was read as TRPML1 ag 0, TRPV1 agonist 0, TRPML1 inh 5, TRPV1 potentiator 2, RGS4 inhibitor 12%[56.9 µM] and A-T KAP1 phos 3.5µM*.
For O=C1OC(NCc2cccnc2)(c2ccc(Cl)cc2)c2ccccc21 (stereo unspecified) the results were TRPML1 ag 1, TRPV1 agonist 9, TRPML1 inh -13, TRPV1 potentiator 12, RGS4 inhibitor 11% and A-T KAP1 phos 7%.
For Cc1ccc(S(=O)(=O)N2C[C@@H]3[C@H]4CC[C@H](C4)[C@@H]3[C@@H](C)[C@@H]2c2ccco2)cc1 the results were TRPML1 ag 28, TRPML1 inh -4, RGS4 inhibitor -14% and A-T KAP1 phos 12%.
For COc1cc(/C=C2/SC(=S)N(Cc3ccccc3)C2=O)cc(Cl)c1O the results were TRPML1 ag 65*, TRPV1 agonist inconclusive, TRPML1 inh -3, TRPV1 potentiator -5, RGS4 inhibitor -31% and A-T KAP1 phos -8%.
N#C[C@H]1[C@H](c2ccccc2)[C@](C#N)(C(=O)c2ccccc2)[C@@H]2C=Cc3ccccc3N21 was read as A-T KAP1 phos 16µM*.
Screening Cc1cccc(C(=O)Nc2ccc(N3CCN(c4ccc(C(F)(F)F)cn4)CC3)nc2)c1 returned TRPML1 ag 0, TRPV1 agonist 3, TRPML1 inh 3, TRPV1 potentiator 5, RGS4 inhibitor 9% and A-T KAP1 phos 3%.
`CCN(CC)c1ccc(/C=C(/C#N)c2nc3ccc(C)cc3[nH]2)c(OC(C)C)c1` gave TRPML1 ag 0, TRPV1 agonist 85*, TRPML1 inh -16, TRPV1 potentiator -7, RGS4 inhibitor 8% and A-T KAP1 phos -11%.
For CC(C)CC(c1nnnn1C(C)C)N1CCN(C(=O)c2ccco2)CC1 (stereo unspecified) the results were TRPML1 ag 0, TRPV1 agonist -2, TRPML1 inh -4, TRPV1 potentiator 6, RGS4 inhibitor -12% and A-T KAP1 phos 4%.
Screening Fc1ccc(CNC(=S)NCc2ccccc2)cc1 returned TRPML1 ag 1, TRPV1 agonist 84*, TRPML1 inh 23, TRPV1 potentiator -4, RGS4 inhibitor -17% and A-T KAP1 phos 4%.
For Cc1cccc(/C=C(\C#N)C(=O)Nc2ccccn2)c1 the results were TRPML1 ag 1, TRPV1 agonist 6, TRPML1 inh inconclusive, TRPV1 potentiator -7, RGS4 inhibitor 1% and A-T KAP1 phos -5%.
Screening Cc1ccc(C(=O)Nc2ccc3c(c2)OCO3)cc1Cl returned TRPV1 agonist inconclusive, TRPV1 potentiator -9 and A-T KAP1 phos 14%.
Cc1cc(C)cc(NC(=O)CN2CCN(c3ccccn3)CC2)c1 was read as TRPML1 ag 1, TRPV1 agonist -2, TRPML1 inh 6, TRPV1 potentiator -11, RGS4 inhibitor 19% and A-T KAP1 phos 1%.
For COc1ccc(-c2ccccc2)c2oc(-c3ccco3)cc(=O)c12 the results were TRPML1 ag 0, TRPML1 inh -6 and RGS4 inhibitor -22%.
Screening COc1ccc(NS(=O)(=O)c2cc(NC(=O)c3cnc(C)cn3)ccc2N2CCCC2)cc1 returned TRPML1 ag 0, TRPV1 agonist inconclusive, TRPML1 inh -12, TRPV1 potentiator -26, RGS4 inhibitor 19% and A-T KAP1 phos 1%.
`COc1ccc(-c2cnnn2-c2ccc(NC(=O)c3ccc(S(=O)(=O)N4CCCCC4)cc3)cc2)cc1OC` gave TRPML1 ag 1, TRPV1 agonist -4, TRPML1 inh 60, TRPV1 potentiator -4, RGS4 inhibitor -14% and A-T KAP1 phos -8%.
For CN1CCN(C(c2ccccc2)c2nnnn2C(C)(C)C)CC1 (stereo unspecified) the results were TRPML1 ag -1.
